# Results from PubChem BioAssay.
# Active and inactive are the calls of the source.
# Legend:
# [1] = test system: Plasmodium falciparum Sir2 (PF13_0152, Sir2A); assay: pfSir2 binders on small-molecule microarrays, primary screen, biochemical, small-molecule microarray, 635 nm fluorescence (AID 1098); details: small-molecule microarray binding, fluorescence 635 nm; higher = more signal;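 note: score merges spot fluorescence intensity with its signal-to-noise ratio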
# [2] = small-molecule microarray binders of probe aDKK1, primary screen, biochemical, biotinylated probe, 635/667 nm fluorescence (AID 1099); details: higher = more signal;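 note: score merges 667nm spot fluorescence with signal to noise across triplicate slides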
# [3] = small-molecule microarray binders of probe aCHRDL2, primary screen, biochemical, biotinylated probe, 635/667 nm fluorescence (AID 1100); details: higher = more signal
# [4] = splicing luciferase reporter signal modulators, primary screen, spliceosome inhibition project, cell-based, HEK293, splice +/- reporter (AID 1101); details: luminescence, 24 h, higher = more signal, called active from +8 up or from −8 down;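 note: HEK293 cells carrying a splicing-competent luciferase reporter gene; test concentration not given here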
# [5] = target: Fibroblast growth factor 10 (Homo sapiens) (UniProt O15520); assay: FGF10 binders on small-molecule microarrays, primary screen, biochemical, small-molecule microarray, 635 nm fluorescence (AID 1102); details: FGF10 binding, fluorescence 635 nm, higher = more signal
# [6] = test system: glycogen synthase kinase-3 (GSK3A per assay name; protocol says GSK3B); assay: GSK3 binders on small-molecule microarrays, primary screen, biochemical, small-molecule microarray, 635 nm fluorescence, GSK3A (AID 1103); details: small-molecule microarray binding, fluorescence 635 nm; higher = more signal; note: the record names both GSK3A and GSK3B
# [7] = target: Epidermal growth factor receptor (Homo sapiens) (UniProt P00533); assay: EGFR binders on small-molecule microarrays, primary screen, biochemical, small-molecule microarray, 635 nm fluorescence (AID 1104); details: EGFR binding, higher = more signal;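 note: score merges 667 nm emission intensity with spot signal to noise over triplicate slides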
# [8] = target: Follistatin-related protein 3 (Homo sapiens) (UniProt O95633); assay: FSTL3 binders on small-molecule microarrays, primary screen, biochemical, small-molecule microarray, 635 nm fluorescence (AID 1105); details: FSTL3 binding, higher = more signal;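 note: score merges emission near 667 nm and signal to noise per printed spot across three slides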
# [9] = target: Dickkopf-related protein 1 (Homo sapiens) (UniProt O94907); assay: DKK1 binders on small-molecule microarrays, primary screen, biochemical, small-molecule microarray, 635 nm fluorescence scan (AID 1106); details: DKK1 binding, higher = more signal;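 note: score merges emission near 667 nm with signal to noise over three replicate slides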
# [10] = test system: Inhibin beta A chain (activin A); assay: INHBA (activin A) binders on microarrays, primary screen, biochemical, small-molecule microarray, 635 nm fluorescence scan (AID 1107); details: small-molecule microarray binding, higher = more signal;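 note: mouse activin A protein probed at 4.33 µg/mL on printed slides; score merges bound-protein fluorescence near 667 nm with spot signal-to-noise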
# [11] = test system: Human papillomavirus type 1a protein E7 (residues 44-93); assay: HPV1a E7 fragment binders on microarrays, primary screen, biochemical, small-molecule microarray, residues 44-93, 635 nm fluorescence (AID 1108); details: small-molecule microarray binding, fluorescence 635 nm; higher = more signal;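 note: E7 fragment applied at 1 µg/mL in TBST for 1 h at 4 C; score combines spot fluorescence with its signal to noise ratio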
# [12] = modulators of HCV replicon luciferase signal, primary screen, HCV replication inhibitor project, Huh7 cells, luciferase reporter (AID 1109); details: 48 h, higher = more signal;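 note: huh7 hepatoma cells harbouring a luciferase neomycin HCV replicon reporter; luciferase luminescence as measure of HCV replicon replication; test concentration not given here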
# [13] = target: Left-right determination factor 2 (Homo sapiens) (UniProt O00292); assay: LEFTY2 binders on small-molecule microarrays, primary screen, biochemical, small-molecule microarray, 635 nm fluorescence scan (AID 1110); details: LEFTY2 binding, higher = more signal
# [14] = target: Calmodulin-1 (Homo sapiens) (UniProt P0DP23); assay: CALM1 binders on microarrays, EGTA buffer, profiling panel, biochemical, small-molecule microarray, Cy5-labelled CALM1 (AID 1111); details: Cy5-CALM1 binding fluorescence, higher = more signal;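 note: labelled calmodulin applied in Tris saline Tween buffer holding calcium plus EGTA and DTT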
# [15] = target: Calmodulin-1 (Homo sapiens) (UniProt P0DP23); assay: calcium-bound CALM1 binders on microarrays, profiling panel, artefact control for SMM control-protein annotation, biochemical, small-molecule microarray, Cy5-labelled CALM1, plus calcium (AID 1112); details: Cy5-CALM1 binding fluorescence, higher = more signal;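 note: score merges spot fluorescence with signal to noise from triplicate slides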
# [16] = small-molecule microarray binders of probe aWnt5a, primary screen, biochemical, biotinylated probe, 635/667 nm fluorescence (AID 1113); details: higher = more signal;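 note: score merges 667 nm fluorescence intensity with signal-to-noise per printed feature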
# [17] = small-molecule microarray binders of probe aShh, primary screen, biochemical, biotinylated probe, 635/667 nm fluorescence (AID 1114); details: higher = more signal;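 note: probe is biotin-labelled aShh protein from a stem cell growth factor screen; measures binding of labelled protein to compounds printed on the slide; score merges feature fluorescence at 667 nm with signal-to-noise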
# [18] = small-molecule microarray binders of probe aNog, primary screen, biochemical, biotinylated probe, 635/667 nm fluorescence (AID 1115); details: higher = more signal;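 note: probe is biotinylated aNog protein used at 0.15 µg/mL for 1 h at 4 C; z-score combines 667 nm fluorescence of each spot with its signal to noise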
# [19] = target: Torsin-1A-interacting protein 1 (Homo sapiens) (UniProt Q5JTV8); assay: LAP1 binders from COS7 cell lysate, primary screen, small-molecule microarray, 635/667 nm fluorescence (AID 1116); details: COS7-hLAP1 lysate binding, 635 nm fluorescence, higher = more signal
# [20] = target: Alpha-bungarotoxin (Bungarus multicinctus) (UniProt P60615); assay: alpha-bungarotoxin binders on microarray, profiling panel, artefact control for SMM control protein annotation, biochemical, small-molecule microarray, Alexa647 label, 635/667 nm fluorescence (AID 1117); details: alpha-BTX-A647 binding fluorescence, higher = more signal
# Sequence of Alpha-bungarotoxin (Bungarus multicinctus) (P60615 whole entry, looked up): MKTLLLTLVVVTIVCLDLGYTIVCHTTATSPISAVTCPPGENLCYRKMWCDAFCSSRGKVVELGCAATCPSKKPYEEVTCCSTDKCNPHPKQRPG
# Sequence of Fibroblast growth factor 10 (Homo sapiens) (O15520 whole entry, looked up): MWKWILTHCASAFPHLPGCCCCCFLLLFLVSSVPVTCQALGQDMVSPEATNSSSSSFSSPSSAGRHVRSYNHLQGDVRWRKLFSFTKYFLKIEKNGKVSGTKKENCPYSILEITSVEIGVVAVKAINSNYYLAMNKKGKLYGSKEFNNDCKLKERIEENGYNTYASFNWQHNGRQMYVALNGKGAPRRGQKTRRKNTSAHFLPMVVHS
# Sequence of Torsin-1A-interacting protein 1 (Homo sapiens) (Q5JTV8 whole entry, looked up): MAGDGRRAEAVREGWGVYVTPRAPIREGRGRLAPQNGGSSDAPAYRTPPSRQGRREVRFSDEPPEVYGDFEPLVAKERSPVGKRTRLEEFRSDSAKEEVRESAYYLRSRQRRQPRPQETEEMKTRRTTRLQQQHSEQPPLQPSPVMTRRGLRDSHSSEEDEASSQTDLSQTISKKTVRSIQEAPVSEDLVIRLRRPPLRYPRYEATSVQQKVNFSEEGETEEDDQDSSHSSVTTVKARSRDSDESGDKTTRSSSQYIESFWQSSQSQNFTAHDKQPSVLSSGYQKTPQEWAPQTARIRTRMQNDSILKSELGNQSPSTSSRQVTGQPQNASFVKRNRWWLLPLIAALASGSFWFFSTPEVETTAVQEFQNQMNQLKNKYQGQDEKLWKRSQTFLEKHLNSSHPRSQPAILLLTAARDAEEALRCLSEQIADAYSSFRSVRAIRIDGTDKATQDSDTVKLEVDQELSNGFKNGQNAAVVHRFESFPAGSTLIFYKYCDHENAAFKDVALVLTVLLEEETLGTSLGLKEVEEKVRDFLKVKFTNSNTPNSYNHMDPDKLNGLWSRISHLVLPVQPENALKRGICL
# Sequence of Follistatin-related protein 3 (Homo sapiens) (O95633 whole entry, looked up): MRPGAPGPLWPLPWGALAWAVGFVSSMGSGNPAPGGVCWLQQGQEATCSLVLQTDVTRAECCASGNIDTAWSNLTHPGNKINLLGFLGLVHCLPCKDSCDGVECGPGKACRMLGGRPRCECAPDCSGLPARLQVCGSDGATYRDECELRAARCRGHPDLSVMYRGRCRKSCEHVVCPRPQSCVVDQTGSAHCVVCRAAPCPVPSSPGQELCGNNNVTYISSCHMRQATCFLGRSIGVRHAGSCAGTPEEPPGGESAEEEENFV
# Sequence of Left-right determination factor 2 (Homo sapiens) (O00292 whole entry, looked up): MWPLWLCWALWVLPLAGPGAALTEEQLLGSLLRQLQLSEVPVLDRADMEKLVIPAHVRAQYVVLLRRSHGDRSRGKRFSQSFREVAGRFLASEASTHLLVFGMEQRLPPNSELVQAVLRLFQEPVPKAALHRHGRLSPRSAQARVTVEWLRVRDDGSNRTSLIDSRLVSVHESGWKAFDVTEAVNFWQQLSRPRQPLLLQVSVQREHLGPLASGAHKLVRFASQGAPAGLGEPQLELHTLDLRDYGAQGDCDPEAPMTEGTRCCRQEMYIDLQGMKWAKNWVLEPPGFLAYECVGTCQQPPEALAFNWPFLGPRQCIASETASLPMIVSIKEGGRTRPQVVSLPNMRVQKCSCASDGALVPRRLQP
# Sequence of Dickkopf-related protein 1 (Homo sapiens) (O94907 whole entry, looked up): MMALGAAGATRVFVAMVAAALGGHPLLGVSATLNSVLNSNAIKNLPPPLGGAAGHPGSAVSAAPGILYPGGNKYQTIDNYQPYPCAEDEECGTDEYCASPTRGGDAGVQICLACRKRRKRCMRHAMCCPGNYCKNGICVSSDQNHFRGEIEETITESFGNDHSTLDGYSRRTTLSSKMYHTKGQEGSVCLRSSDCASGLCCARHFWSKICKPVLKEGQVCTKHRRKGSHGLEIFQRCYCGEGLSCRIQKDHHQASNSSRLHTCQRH
# Sequence of Epidermal growth factor receptor (Homo sapiens) (P00533 whole entry, looked up): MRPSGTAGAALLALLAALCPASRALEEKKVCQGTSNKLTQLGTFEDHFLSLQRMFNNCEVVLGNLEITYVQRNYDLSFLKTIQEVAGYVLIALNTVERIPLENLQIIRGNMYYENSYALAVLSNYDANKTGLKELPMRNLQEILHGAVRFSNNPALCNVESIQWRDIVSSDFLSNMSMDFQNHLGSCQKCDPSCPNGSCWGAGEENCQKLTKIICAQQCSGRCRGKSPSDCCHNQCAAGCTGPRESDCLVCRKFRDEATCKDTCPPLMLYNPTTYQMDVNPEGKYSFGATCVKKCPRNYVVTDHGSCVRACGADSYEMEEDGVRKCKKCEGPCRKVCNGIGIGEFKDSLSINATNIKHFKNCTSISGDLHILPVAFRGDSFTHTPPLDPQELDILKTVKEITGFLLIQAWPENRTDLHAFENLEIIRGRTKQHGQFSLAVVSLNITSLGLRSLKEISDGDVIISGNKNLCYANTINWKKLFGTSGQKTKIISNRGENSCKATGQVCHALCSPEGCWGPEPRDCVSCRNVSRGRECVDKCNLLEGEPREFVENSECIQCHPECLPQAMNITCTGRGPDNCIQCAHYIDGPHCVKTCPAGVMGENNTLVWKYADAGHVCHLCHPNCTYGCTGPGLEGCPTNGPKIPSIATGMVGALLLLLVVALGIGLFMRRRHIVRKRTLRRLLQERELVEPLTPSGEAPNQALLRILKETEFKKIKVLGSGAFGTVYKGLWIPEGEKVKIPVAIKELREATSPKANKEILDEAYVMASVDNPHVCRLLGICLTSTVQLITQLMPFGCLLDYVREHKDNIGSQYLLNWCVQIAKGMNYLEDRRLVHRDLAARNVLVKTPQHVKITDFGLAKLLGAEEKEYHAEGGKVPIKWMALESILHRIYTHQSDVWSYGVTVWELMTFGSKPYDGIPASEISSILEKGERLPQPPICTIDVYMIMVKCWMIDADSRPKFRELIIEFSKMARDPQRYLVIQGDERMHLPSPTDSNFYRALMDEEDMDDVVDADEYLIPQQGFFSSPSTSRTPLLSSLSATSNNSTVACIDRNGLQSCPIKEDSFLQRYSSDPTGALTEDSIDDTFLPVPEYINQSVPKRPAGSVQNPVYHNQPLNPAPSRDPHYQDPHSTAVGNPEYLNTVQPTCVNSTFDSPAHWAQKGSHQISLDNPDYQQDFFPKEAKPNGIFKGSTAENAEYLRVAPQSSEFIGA
SMILES,composite z-score [1],composite z-score [2],composite z-score [3],z-score [4],composite z-score [5],composite z-score [6],composite z-score [7],composite z-score [8],composite z-score [9],composite z-score [10],composite z-score [11],z-score [12],composite z-score [13],composite z-score [14],composite z-score [15],composite z-score [16],composite z-score [17],composite z-score [18],composite z-score [19],composite z-score [20]
CCCNC(=O)OC[C@H]1O[C@H](CCON=C[C@@H](C)[C@H](OCc2ccccc2)C(C)C)C=C[C@@H]1Oc1ccc(OC)cc1,-0.369,-0.275,-0.228,-1.54 (inactive),-0.302,-1.32,0.332,-0.245,0.159,0.33,0.427,-2.17,0.182,-0.755,-0.515,-0.156,-0.484,-0.196,-0.163,0.297
C[C@@H]1C=CCC(=O)OC[C@H](C)C(=O)N[C@@H](Cc2ccccc2)C(=O)OC1,-0.0137,-0.526,-0.683,-1.03 (inactive),0.3,-0.0825,0.643,0.582,0.909,-0.289,-0.118,0.962,0.786,-0.273,-0.62,-0.118,-0.414,-0.17,-0.232,-0.0092
CC[C@@H](c1ccccc1)n1c(=O)n2n(c1=O)[C@H]1[C@H](O)[C@@H]3O[C@@H]3C(=NOCc3ccccc3)[C@H]1CC2,0.217,-0.148,-0.406,2.5 (inactive),0.487,-0.0586,0.123,0.489,0.235,0.517,0.502,-4.13,0.244,0.207,-0.258,-0.107,-0.0146,-0.0606,-0.0058,0.919
CO[C@@H]1COC(=O)[C@H](CCSC)NC(=O)CC=C[C@@H](C)COC(=O)[C@@H]2CCCN2C(=O)CC=C[C@H]1C,0.275,-0.337,-0.584,-0.595 (inactive),0.779,0.745,0.898,0.909,1.01,0.4,-0.427,-0.522,0.857,-0.776,-1.36,-0.0276,0.0278,-0.036,0.771,-0.245
O=C(NN=C1C[C@@H](O)[C@@H](O)[C@@H]2[C@@H]3C(=O)N(Cc4ccc5c(c4)OCO5)C(=O)[C@@H]3CC[C@@H]12)OCc1ccccc1,-0.0768,0.618,0.828,-1.41 (inactive),-0.319,-0.456,-0.254,-0.408,-0.465,0.319,-0.189,-1.39,0.0764,-0.114,-0.103,-0.176,0.227,-0.0498,0.739,0.26
CCOC(=O)[C@H](Cc1ccccc1)NC(=O)CCC1CC(OC(=O)NCCc2ccc(F)cc2)CC2(CCCC(COC(=O)NCc3cccc(C(F)(F)F)c3)O2)O1 (stereo not given in full),0.863,-0.139,-0.311,-0.891 (inactive),0.904,1.06,0.818,0.786,0.484,-0.335,1.3,-1.8,0.763,1.43,0.465,-0.154,-0.221,0.0498,0.109,1.04
CCN1C(=O)[C@H]2[C@H]3[C@H](O)[C@H](O)CC(=NO[C@@H](C)c4cc(-c5c(C)cc(C)cc5C)no4)[C@@H]3CC[C@H]2C1=O,0.808,0.101,-0.239,-0.111 (inactive),0.841,1.24,0.451,1.18,0.647,-0.989,1.02,-0.946,0.685,0.224,-0.525,-0.0799,-0.0146,-0.177,0.952,1.02
CC(CCN1CCCc2nc(C)c(C)cc21)=NOC[C@@H](C)[C@H](OCc1ccccc1)C(C)C,-0.438,-0.359,-0.623,-0.81 (inactive),-0.569,-0.715,-0.771,-0.413,-0.265,0.356,-1.39,-0.148,-0.196,-1,-0.387,-0.0685,-0.138,-0.255,-0.187,-1.1
CO[C@H]1COC(=O)[C@H](C)COC(=O)[C@@H](OCc2ccccc2)C=C[C@@H]1C,-0.0072,-0.386,-0.743,0.0228 (inactive),0.083,-0.357,0.274,-0.266,0.32,0.251,-0.0848,-0.0886,0.328,-0.46,-0.726,-0.123,-0.0769,-0.379,-0.149,-0.281
COc1cccc([C@H]2Oc3ccc(OC)cc3C(=NO[C@@H](C)c3cc(-c4c(C)cc(C)cc4C)no3)[C@@H]2O)c1,0.288,0.838,1.53,-0.328 (inactive),-1.66,-0.532,-2.38,-1.99,-3.26,0.313,-0.355,-1.71,-2.35,-0.831,0.668,-0.172,-0.195,0.0983,-0.589,-0.628
COc1ccc(OC[C@@H]2CC3[C@@H](c4ccc(Br)cc4)[C@H](C)CC[C@H]3C(=O)O2)cc1 (stereo not given in full),0.353,-0.436,-0.727,-0.823 (inactive),0.638,-0.274,0.885,0.354,0.827,0.483,-0.722,-0.312,0.418,-0.991,-0.642,-0.158,-0.367,-0.0003,0.308,0.287
COc1cccc([C@H]2Oc3ccc(OC)cc3C(=NOCC[C@@H]3C=C[C@H](OC(C)=O)[C@@H](COC(C)=O)O3)[C@@H]2O)c1,1.21,0.0266,-0.153,-0.019 (inactive),0.696,0.321,0.274,0.795,0.718,0.842,0.687,-0.544,0.492,-0.547,-0.314,-0.0865,-0.0553,0.197,0.786,0.635
